Bioassay records: PubChem BioAssay, National Center for Advancing Translational Sciences (NCATS)
p53ts 39C tox = qHTS Screen for Compounds that Selectively Target Cancer Cells with p53 Mutations: Cytotoxicity of p53ts Cells at the Nonpermissive Temperature. H1299-p53A138V viability at 39C, ATP luminescence, 24 h. Potency, µM (highest dose often 46.1 µM), for the others: at the top dose activity change, negative = cell killing, usual class: cytotoxic. 130,000 tested, 1.5% active; also: % is scaled to controls: 0 for no effect and ±100 for the full control effect; nearly all actives have a fitted effect of over 55% in size
IkB signaling = IkB Signaling; ABC-DLBCL IkBa-CBG/CBR dual luciferase ratio, 4 h; response scale: scaled: untreated 0%, proteasome inhibitor 100%; Potency, µM (series often up to 57.1 µM), for the others: top-dose IkBa stabilization activation; 110,000 tested, 0.04% active; AID 445, 2006; active = well fitted curve in the direction sought with a large enough effect in the signal ratio, not every such curve was filed as active; inconclusive = small, poorly fitted or top-dose-only effect, or a change in a side signal; the % refers to the signal ratio;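 also: the direction sought is a rising ratio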
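Luminescence ratio of IκBα-fused green versus native red beetle luciferase in OCI-Ly3 cells, 4 h post-doxycycline with compound; red signal alone, scaled from basal (0%) to zero light (-100%), flagged nonspecific or cytotoxic effects.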
Peg3 imprint = qHTS Assay for Compounds that Induce Erasure of Genomic Imprints. mouse ES Peg3-LacZ reporter, beta-gal luminescence, 40 h. Potency, µM (titrated, usually from 60.7 µM), inactives show at the top dose activity change, positive = activation, actives largely listed as activators. 110,000 tested, 0.02% active. AID 1948, 2009
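Imprint erasure is scored as LacZ activity from the silenced maternal Peg3 allele in feeder-free female ES cells cultured 40 h with LIF. Luminescence is normalized to in-plate negative controls and fitted to the Hill equation.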
p53ts 32C kill = qHTS Screen for Compounds that Selectively Target Cancer Cells with p53 Mutations: Cytotoxicity of p53ts Cells at the Permissive Temperature. H1299-p53A138V at 32C, ATP luminescence viability, 24 h. 130,000 tested, 0.93% active. Potency, µM (titrated, usually from 46.1 µM), without a hit: at the top dose activity change, negative = cytotoxicity, actives largely listed as cytotoxic;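 also: 0% = DMSO and -100% = full killing by reference compound; nearly all actives have a fitted effect of over 55% in size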
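ATP-content luminescence (ATPlite) read-out after 24 h compound exposure at 32C in H1299-p53A138V cells (600/well). Tested up to 46 uM. Normalized to DMSO (0%) and 100 uM tamoxifen (100% killing); Hill-fit AC50.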
Starred values were filed as active, the others as inactive; [ ] = remark or other dose. Sampled rows, rich in hits. Any-hit rate of the full collection: about 1.6%. Unless noted, calls follow the shape of the dose curve; as a rule, active = well fitted curve in the direction sought with a large enough effect; inconclusive = small, poorly fitted or top-dose-only effect, or another doubt; inactive = no such curve, though single readings can be large; an effect the other way counts as inactive or inconclusive. Potency is read from the fitted curve at half-maximal effect.

CN1CCc2cccc3c2[C@H]1Cc1ccc(O)c(O)c1-3 was read as p53ts 39C tox 6.31µM*, IkB signaling 7.0%, Peg3 imprint -54.1% and p53ts 32C kill 25.1µM*.
Screening O=C1C=C(N2CCN(c3ccccn3)CC2)C(=O)c2c(O)ccc(O)c21 returned p53ts 39C tox -20.0%[9.22 µM], IkB signaling 5.01µM*, Peg3 imprint -21.9%[10.9 µM] and p53ts 32C kill -12.7%[9.22 µM].
`COC(=O)c1ccc(CSc2nc3c([nH]c4ccccc43)c(=O)n2-c2cc(C)cc(C)c2)o1` gave p53ts 39C tox 15.8µM*, IkB signaling 2.0%, Peg3 imprint -4.3%[10.9 µM] and p53ts 32C kill 16.1%.
`Cc1cccc(CN2CCC(CNC(=O)Cn3ncc4c([nH]c5ccc(C)cc54)c3=O)CC2)c1` gave p53ts 39C tox 10.6%, IkB signaling -2.1%, Peg3 imprint -8.8%[10.9 µM] and p53ts 32C kill 2.4%.
Cc1cc(C)c(-c2n[nH]c3c2C(c2ccccc2F)N(Cc2ccco2)C3=O)c(O)c1 (stereo not drawn) was read as p53ts 39C tox 15.8µM*, IkB signaling inconclusive, Peg3 imprint -15.9%[10.9 µM] and p53ts 32C kill -22.6%.
`COc1cc(S(=O)(=O)NCCc2c(C)[nH]c3ccccc23)c(C)cc1C` gave p53ts 39C tox inconclusive, IkB signaling inconclusive, Peg3 imprint -12.2%[10.9 µM] and p53ts 32C kill 8.9%.
`Cc1cc(C)c2ccc(N)nc2c1O` gave p53ts 39C tox inconclusive, IkB signaling 5.01µM*, Peg3 imprint -25.8% and p53ts 32C kill -21.9%.
For COc1ccc2nc3sc(C(=O)Nc4cc(Cl)c(OC)cc4OC)cc3cc2c1 the results were p53ts 39C tox 6.31µM*, IkB signaling inconclusive, Peg3 imprint -4.5%[10.9 µM] and p53ts 32C kill inconclusive.
CN1C(=O)CSc2ccc(NC(=O)N3CCN(c4ccccn4)CC3)cc21 was read as p53ts 39C tox -7.7%, IkB signaling inconclusive, Peg3 imprint -21.1% and p53ts 32C kill -14.0%.
Screening Cc1ccc(Cl)cc1-n1ncc2c(N3CCCCCC3)ncnc21 returned p53ts 39C tox inconclusive, IkB signaling inconclusive, Peg3 imprint -14.8%[10.9 µM] and p53ts 32C kill -10.3%.
O=C(c1ccc(N2CCOCC2)cc1)c1cccs1 was read as p53ts 39C tox 7.94µM*, IkB signaling inconclusive, Peg3 imprint -68.7% and p53ts 32C kill 12.6µM*.
Screening O=C(CSc1nc2ccccc2nc1Cc1ccc(Cl)cc1)N1CCCCC1 returned p53ts 39C tox 23.5%, IkB signaling 0.9%, Peg3 imprint 3.3%[10.9 µM] and p53ts 32C kill 21.3%.
Screening Cn1c(C(=O)NCCc2ccccc2)cc2sc(Cl)cc21 returned p53ts 39C tox 12.6µM*, IkB signaling 5.1%, Peg3 imprint -21.9%[10.9 µM] and p53ts 32C kill 15.8µM*.
O=C(N/N=C/c1c[nH]c2ccccc12)c1cc(-c2ccc3ccccc3c2)n[nH]1 was read as p53ts 39C tox 15.8µM* and p53ts 32C kill inconclusive.
Screening O=C(Nc1ccc(F)cc1F)c1c2c(nc3ccccc13)C(=O)N(C1CCCCC1)C2 returned p53ts 39C tox inconclusive, IkB signaling inconclusive, Peg3 imprint 20.6%[10.9 µM] and p53ts 32C kill -1.8%.
`CC(C)c1ccc(C(=O)CC2(O)C(=O)N(CCc3ccccc3)c3ccc(Cl)cc32)cc1` (stereo not drawn) gave p53ts 39C tox 15.8µM*, IkB signaling inconclusive, Peg3 imprint -7.9%[10.9 µM] and p53ts 32C kill inconclusive.
`Cc1nc2ccc(N)cc2s1` gave p53ts 39C tox 17.2%, IkB signaling 2.3%, Peg3 imprint -14.2% and p53ts 32C kill -6.6%.
For Cc1ccc(CNC(=O)c2nc(S(=O)(=O)Cc3ccc(C)cc3)ncc2Cl)cc1 the results were p53ts 39C tox 12.6µM*, IkB signaling -1.5%, Peg3 imprint -7.5%[10.9 µM] and p53ts 32C kill 15.8µM*.
Screening CC(C)C[C@H](NC(=O)[C@@H](O)[C@@H](N)Cc1ccccc1)C(=O)O returned p53ts 39C tox 6.9%, IkB signaling 15.1% and p53ts 32C kill -2.2%.
Screening O=C(N/N=C/c1ccccn1)c1cc(-c2ccc3ccccc3c2)n[nH]1 returned p53ts 39C tox -21.8%.
`CN(C)S(=O)(=O)c1ccc2nc(NC(=O)c3cccnc3)sc2c1` gave p53ts 39C tox inconclusive, IkB signaling -1.3%, Peg3 imprint -55.2% and p53ts 32C kill 15.8µM*.
c1cncc(-c2nccc(NCc3cccs3)n2)c1 was read as p53ts 39C tox -14.2%, IkB signaling 2.9%[11.4 µM], Peg3 imprint inconclusive and p53ts 32C kill -1.8%.
O=C(COc1ccccc1Cl)Nc1nc2c(s1)CCCC2 was read as p53ts 39C tox -18.3%, IkB signaling -1.7%, Peg3 imprint -13.9%[10.9 µM] and p53ts 32C kill -14.9%.
For Cc1ccccc1NC(=O)Cn1c(=O)n(Cc2ccc3c(c2)OCO3)c(=O)c2oc3ccccc3c21 the results were p53ts 39C tox -15.2%, IkB signaling -2.1%, Peg3 imprint -15.4%[10.9 µM] and p53ts 32C kill 7.6%.
Screening CCOc1ccc(NS(=O)(=O)c2ccc(C(=O)N(C)C)s2)cc1 returned p53ts 39C tox -22.7%, IkB signaling inconclusive, Peg3 imprint -12.0%[10.9 µM] and p53ts 32C kill 2.0%.
For CC(C)CC(=O)Nc1ccc(C(=O)OCc2cc(=O)n3nc(C(C)C)sc3n2)cc1 the results were p53ts 39C tox -7.6%, IkB signaling 0.7%, Peg3 imprint 6.3%[10.9 µM] and p53ts 32C kill 1.5%.
For COc1ccc(-n2ncc3c(NCCCOC(C)C)ncnc32)cc1 the results were p53ts 39C tox inconclusive, IkB signaling inconclusive, Peg3 imprint -4.4%[10.9 µM] and p53ts 32C kill -6.5%.
CCCCN1C(=O)C(O)(CC(=O)c2ccc(CC)cc2)c2cc(Br)ccc21 (stereo not drawn) was read as p53ts 39C tox inconclusive, IkB signaling 17.3%, Peg3 imprint 5.5%[10.9 µM] and p53ts 32C kill inconclusive.
`O=C(N/N=C/c1sc2ccccc2c1O)c1ccccc1` gave p53ts 39C tox 7.08µM*.
For Cc1cccc(C(=O)Nc2cccc(C(=O)OCc3cc(=O)n4nc(C(C)C)sc4n3)c2)c1 the results were p53ts 39C tox -12.3%, IkB signaling inconclusive, Peg3 imprint -5.6%[10.9 µM] and p53ts 32C kill 0.6%.
`Fc1ccc(-n2nc(-c3ccccc3)c3cnc4ccccc4c32)cc1Cl` gave p53ts 39C tox -2.7%, IkB signaling 0.3%, Peg3 imprint inconclusive and p53ts 32C kill 13.3%.
`CC(C)C(=O)Nc1ccc(NC(=O)c2ccccn2)cn1` gave p53ts 39C tox 12.6µM*, IkB signaling 1.1%, Peg3 imprint -84.0% and p53ts 32C kill 7.94µM*.
For O=C(O)c1cc(S(=O)(=O)Nc2cccc(F)c2)ccc1Cl the results were p53ts 39C tox 5.5% and p53ts 32C kill 7.4%.
